Assay outcomes: PubChem BioAssay, NMMLSC
RGS8-Gao: RGS8-Galphao binding modulators, primary screen, biochemical, multiplexed bead flow cytometry; Guanine nucleotide-binding protein G(o) subunit alpha (Homo sapiens), P09471; actives lie on both sides; response (percent of control binding), % at 10 µM; 220,000 tested, 0.34% active; AID 1423, 2008; in the data active = response below about 60% or above about 140%; inactive = in between;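 note: Galphao activated as the GDP aluminium fluoride complex binding bead-coupled RGS8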
Target sequence (P09471 whole entry, looked up): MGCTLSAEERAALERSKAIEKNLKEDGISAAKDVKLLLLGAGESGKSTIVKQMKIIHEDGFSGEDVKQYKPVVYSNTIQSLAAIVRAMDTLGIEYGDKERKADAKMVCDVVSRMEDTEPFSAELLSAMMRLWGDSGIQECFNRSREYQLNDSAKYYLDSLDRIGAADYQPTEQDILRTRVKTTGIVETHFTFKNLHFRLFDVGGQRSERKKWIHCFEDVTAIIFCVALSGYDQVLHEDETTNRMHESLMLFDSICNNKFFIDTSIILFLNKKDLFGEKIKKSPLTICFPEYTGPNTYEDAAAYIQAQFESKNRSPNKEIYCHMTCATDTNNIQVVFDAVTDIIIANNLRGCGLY
GSH fluor: compound fluorescence on glutathione beads, profiling panel, artefact control, biophysical, 488/530 nm, flow cytometry; GSH beads flow cytometry, compound fluorescence 488/530 nm; active compounds read high; fluorescence (KMESF) at 10 µM; 190,000 tested, 0.25% active; AID 1776, 2009; in the data active = fluorescence above about 89;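 note: glutathione beads carrying GST-tagged Bcl family fusion proteins plus one bare bead set; values are compound well signal with DMSO vehicle wells as background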
RGS4-Gao reg: modulators of RGS4 binding to Galphao, primary screen, biochemical, multiplexed bead flow cytometry | binding response (% of control), % at 10 µM | 220,000 tested, 0.33% active | actives lie on both sides; in the data active = binding response below about 49% or above about 150%; inactive = in between;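 note: fluorescent Galphao activated with aluminum fluoride binding bead-coupled RGS4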
RGS7-Gao reg: RGS7-Galphao binding modulators, primary screen, biochemical, multiplexed bead flow cytometry | Guanine nucleotide-binding protein G(o) subunit alpha (Homo sapiens), P09471 | actives lie on both sides | binding response (% of control), % at 10 µM | 220,000 tested, 0.35% active | AID 1439, 2008; in the data active = binding response below about 49% or above about 150%; inconclusive = no clear call, values can overlap the other calls; inactive = in between;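 note: fluorescent Galphao held in activated GDP-AlF4 state binding bead-coupled RGS7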
RGS16-Gao: modulators of RGS16 binding to Galphao, primary screen, biochemical, human proteins, multiplexed bead flow cytometry; Regulator of G-protein signaling 16 (Homo sapiens) + Guanine nucleotide-binding protein …; bead-based flow cytometry RGS16-Galphao binding, fluorescence; actives lie on both sides; binding response (% of control), % at 10 µM; 220,000 tested, 0.38% active;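 note: Galphao activated by GDP with aluminum fluoride before binding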
Target sequence (O15492 whole entry, looked up): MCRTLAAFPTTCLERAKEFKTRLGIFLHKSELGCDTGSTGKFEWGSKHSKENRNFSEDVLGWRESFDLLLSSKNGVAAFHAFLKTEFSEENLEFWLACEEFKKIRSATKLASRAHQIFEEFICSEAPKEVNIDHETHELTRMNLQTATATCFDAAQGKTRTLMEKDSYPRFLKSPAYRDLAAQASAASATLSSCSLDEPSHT
Target sequence (P09471 whole entry, looked up): as the sequence (P09471 whole entry, looked up) above
Avidin bead fluor: green autofluorescence of compounds with avidin beads – biophysical, 488/530 nm, flow cytometry, artefact control, profiling panel | AID 1775, 2009 | fluorescence (KMESF) at 10 µM | 220,000 tested, 0.38% active | compound fluorescence 488/530 nm; active compounds read high; in the data active = fluorescence above about 47
RGS4-Gao HTS: modulators of RGS–Galpha-o binding, primary screen, biochemical, multiplexed beads, flow cytometry, RGS4/7/8/16/19; shares compounds with RGS16-Gao; multiplexed bead flow cytometry; RGS4–Galpha-o binding response, % at 10 µM; 1,600 tested, 99% active; AID 1504, 2009;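 note: fluorescently labeled Galpha-o bound to GDP with aluminium fluoride binding biotinylated RGS beads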
Avidin counter: disruption of biotin probe capture by avidin, counter-screen for RGS protein interaction modulators, biochemical, flow cytometry, bead-based; shares compounds with RGS16-Gao; streptavidin beads, fluorescein-biotin binding; inhibition, % at 10 µM; 1,700 tested, under 10 active;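 active = inhibition above 50%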;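 note: median green fluorescence of gated singlet beads compared with DMSO control wells; 0% = DMSO wells and 100% = complete loss of bead fluorescence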
RGS8-Gao confirm: RGS8-Galphao binding modulators, confirmation, biochemical, multiplexed bead flow cytometry, single concentration; AID 1836, 2009; binding response (% of control), % at 10 µM; shares compounds with RGS16-Gao; bead-based flow cytometry RGS8-Galphao binding, fluorescence; actives lie on both sides; 1,700 tested, 3% active; in the data active = binding response below about 72% or above about 130%; inactive = in between;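 note: Galphao activated as GDP AlF4 complex before binding bead RGS8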
RGS7-Gao confirm: RGS7-Galphao binding modulators, confirmation, biochemical, multiplexed bead flow cytometry, single concentration | bead-based flow cytometry RGS7-Galphao binding; actives lie on both sides | response (percent of control binding), % at 10 µM | shares compounds with RGS16-Gao | 1,700 tested, 7.8% active | AID 1837, 2009; in the data active = response below about 75% or above about 130%; inactive = in between;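 note: fluorescent Galphao activated with GDP and aluminum fluoride binding bead-coupled RGS7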
RGS16-Gao conf: modulators of RGS16-Galphao protein binding, confirmation, biochemical, single concentration, multiplexed bead flow cytometry | 1,700 tested, 4% active | AID 1838, 2009 | bead-based flow cytometry; actives lie on both sides | shares compounds with RGS16-Gao | response (% of control binding), % at 10 µM; in the data active = response below about 74% or above about 130%; inactive = in between;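 note: Galphao activated as the GDP aluminium fluoride complex binding bead-coupled RGS16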
RGS4-Gao single: modulators of RGS4-Galphao protein binding, confirmation, biochemical, single concentration, multiplexed bead flow cytometry; shares compounds with RGS16-Gao; binding response (% of control), % at 10 µM; 1,700 tested, 4% active; actives lie on both sides; in the data active = binding response below about 74% or above about 130%; inactive = in between
RGS19-Gao single: regulators of RGS19-Galphao binding, confirmation, biochemical, single point, multiplexed bead flow cytometry | shares compounds with RGS16-Gao | bead-based flow cytometry RGS19-Galphao binding; actives lie on both sides | response (percent of control binding), % at 10 µM | 1,700 tested, 5% active; in the data active = response below about 50% or above about 160%; inactive = in between;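 note: 100% = no compound control and 0% = blank background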
Starred values were filed as active, the others as inactive; [ ] = dose if it differs, or a comment. Sampled rows, rich in hits. Any-hit rate of the full collection: about 1.2%. Unless noted, the rule behind the calls is not given here.

What do the screens show for `CC1=NN(C(=O)CSCc2ccccc2)C(O)(c2ccc(Cl)cc2)C1` (stereo not given)?
RGS8-Gao: 59*; GSH fluor: 13; RGS4-Gao reg: 57; RGS7-Gao reg: 49*; RGS16-Gao: 52; Avidin bead fluor: 5; RGS4-Gao HTS: 57*; Avidin counter: 0; RGS8-Gao confirm: 102; RGS7-Gao confirm: 105; RGS16-Gao conf: 104; RGS4-Gao single: 103; RGS19-Gao single: 107

Results for O=C(CSc1n[nH]c(=O)[nH]c1=O)N/N=C/C=C\c1ccccc1 ?
RGS8-Gao: 102; GSH fluor: 59; RGS4-Gao reg: 102; RGS7-Gao reg: 105; RGS16-Gao: 105; Avidin bead fluor: 11

What do the screens show for `Cc1ccc(SCc2nc3ncccn3c2Br)cc1`?
Avidin bead fluor: 75*; Avidin counter: 0; RGS8-Gao confirm: 96; RGS7-Gao confirm: 91; RGS16-Gao conf: 92; RGS4-Gao single: 94; RGS19-Gao single: 88

Results for CCOCC(=O)Nc1cc(C(=O)OC)cc(C(=O)OC)c1 ?
RGS8-Gao: 128; GSH fluor: 6; RGS4-Gao reg: 110; RGS7-Gao reg: 104; RGS16-Gao: 203*[activator]; Avidin bead fluor: 2; RGS4-Gao HTS: 110*; Avidin counter: 0; RGS8-Gao confirm: 107; RGS7-Gao confirm: 102; RGS16-Gao conf: 111; RGS4-Gao single: 102; RGS19-Gao single: 108

Results for Cn1cnnc1SCC(=O)Nc1c(F)cc(F)cc1Br ?
GSH fluor: 41; Avidin counter: 1; RGS8-Gao confirm: 102; RGS7-Gao confirm: 97; RGS16-Gao conf: 101; RGS4-Gao single: 101; RGS19-Gao single: 96

Results for CC(=O)Nc1ccc(OC(=O)c2cc3cc(Br)cc(Br)c3oc2=O)cc1 ?
RGS8-Gao: 80; GSH fluor: 8; RGS4-Gao reg: 91; RGS7-Gao reg: 81; RGS16-Gao: 19*; Avidin bead fluor: 4; RGS4-Gao HTS: 91*; Avidin counter: -2; RGS8-Gao confirm: 100; RGS7-Gao confirm: 88; RGS16-Gao conf: 96; RGS4-Gao single: 92; RGS19-Gao single: 96

Results for Cc1ccc(OCc2nnc(SCCN3CCOCC3)n2C)cc1 ?
RGS8-Gao: 79; GSH fluor: 30; RGS4-Gao reg: 90; RGS7-Gao reg: 87; RGS16-Gao: 44; Avidin bead fluor: 8

What do the screens show for `NC(=O)NC(=O)COC(=O)c1ccccc1OCc1ccc(F)cc1`?
RGS8-Gao: 55*; RGS4-Gao reg: 40*; RGS7-Gao reg: inconclusive; RGS16-Gao: 40; Avidin bead fluor: 1; Avidin counter: -8; RGS8-Gao confirm: 114; RGS7-Gao confirm: 117; RGS16-Gao conf: 112; RGS4-Gao single: 114; RGS19-Gao single: 113

Results for CC1(C)CC(=O)C2=C(C1)NC(=O)NC2c1ccccc1 (stereo not given) ?
RGS8-Gao: 103; GSH fluor: 15; RGS4-Gao reg: 104; RGS7-Gao reg: 104; RGS16-Gao: 109; Avidin bead fluor: 21

Results for COc1ccc(/C=C/C(=O)NC(CCSC)C(=O)O)cc1 (stereo not given) ?
RGS8-Gao: 101; GSH fluor: 14; RGS4-Gao reg: 102; RGS7-Gao reg: 101; RGS16-Gao: 102; Avidin bead fluor: 16

How did O=C(CN1C(=O)NC2(CCCCCCC2)C1=O)N1CCN(C(=O)c2ccco2)CC1 do in these assays?
RGS8-Gao: 125; GSH fluor: 38; RGS4-Gao reg: 120; RGS7-Gao reg: 118; RGS16-Gao: 199*[activator]; Avidin bead fluor: 8; RGS4-Gao HTS: 120*; Avidin counter: -2; RGS8-Gao confirm: 101; RGS7-Gao confirm: 91; RGS16-Gao conf: 99; RGS4-Gao single: 94; RGS19-Gao single: 100

What do the screens show for `Cc1nn(C(=O)Cn2ccc([N+](=O)[O-])n2)c(C)c1Br`?
RGS8-Gao: 99; GSH fluor: 18; RGS4-Gao reg: 102; RGS7-Gao reg: 101; RGS16-Gao: 90; Avidin bead fluor: 9

Results for CCN(CC)S(=O)(=O)c1ccc(NC(=O)C(OC)c2ccccc2)cc1 (stereo not given) ?
GSH fluor: 37; Avidin counter: -1; RGS8-Gao confirm: 100; RGS7-Gao confirm: 93; RGS16-Gao conf: 99; RGS4-Gao single: 99; RGS19-Gao single: 97

Results for CCOC(=O)c1cc2sccc2n1CC(=O)N1CCCC1 ?
RGS8-Gao: 104; GSH fluor: 31; RGS4-Gao reg: 113; RGS7-Gao reg: 150*[activator]; RGS16-Gao: 121; Avidin bead fluor: 48*; RGS4-Gao HTS: 113*; Avidin counter: -1; RGS8-Gao confirm: 96; RGS7-Gao confirm: 96; RGS16-Gao conf: 96; RGS4-Gao single: 95; RGS19-Gao single: 94
